Assay results from the supplement of paper PMC8728848.
The sample as a whole holds a higher share of the strongest signals than the screen did.

Assays:
Experiment in all cases: glycan array binding signal (z-score within array); higher = stronger binding
Details in all cases: glycan notation: IUPAC condensed, linker removed
[1] = target: Fuc(a1-2)Gal(b1-3)GlcNAc(b1-3)Gal(b1-4)Glc
Method in brief: (§1)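 The binding signal is a Z-score computed within each array and averaged over linkers. Arrays of the same protein sequence at different concentrations or buffers were also averaged together. Data originate from 3228 arrays in the Consortium for Functional Glycomics database, kept only where the protein sequence was available.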

[2] = target: Fuc(a1-2)Gal(b1-3)[Fuc(a1-4)]GlcNAc(b1-2)Man(a1-3)[Fuc(a1-2)Gal(b1-3)[Fuc(a1-4)]GlcNAc(b1-2)Man(a1-6)]Man(b1-4)GlcNAc(b1-4)GlcNAc
Method in brief: as §1

Fuc(a1-2)Gal(b1-4)Glc6S = target: Fuc(a1-2)Gal(b1-4)Glc6S
Method in brief: as §1

[3] = target: Fuc(a1-2)Gal(b1-4)[Fuc(a1-3)]GlcNAc
Method in brief: as §1

[4] = target: Fuc(a1-2)Gal(b1-4)[Fuc(a1-3)]GlcNAc(b1-2)Man(a1-3)[Fuc(a1-2)Gal(b1-4)[Fuc(a1-3)]GlcNAc(b1-2)Man(a1-6)]Man(b1-4)GlcNAc(b1-4)GlcNAc
Method in brief: as §1

[5] = target: Fuc(a1-2)Gal(b1-4)[Fuc(a1-3)]GlcNAc(b1-3)Gal(b1-4)[Fuc(a1-3)]GlcNAc(b1-3)Gal(b1-4)[Fuc(a1-3)]GlcNAc
Method in brief: as §1

[6] = target: Fuc(a1-2)[Gal(a1-3)]Gal(b1-4)Glc
Method in brief: as §1

[7] = target: Fuc(a1-3)[Gal(b1-4)]GlcNAc(b1-4)Gal(b1-4)[Fuc(a1-3)]GlcNAc(b1-4)Gal(b1-4)[Fuc(a1-3)]GlcNAc
Method in brief: as §1

[8] = target: Fuc(a1-3)[Neu5Ac(a2-3)]Gal(b1-4)GlcNAc(b1-3)GalNAc
Method in brief: as §1

Fuc(a1-4)GlcNAc = target: Fuc(a1-4)GlcNAc
Method in brief: as §1

[9] = target: Gal(a1-3)Gal(b1-4)[Fuc(a1-3)]GlcNAc(b1-2)Man(a1-3)[Gal(a1-3)Gal(b1-4)[Fuc(a1-3)]GlcNAc(b1-2)Man(a1-6)]Man(b1-4)GlcNAc(b1-4)GlcNAc
Method in brief: as §1

Gal(a1-3)GalNAc = target: Gal(a1-3)GalNAc
Method in brief: as §1

Gal(b1-3)GlcNAc = target: Gal(b1-3)GlcNAc
Method in brief: as §1

[10] = target: Gal(b1-4)GlcNAc(b1-2)Man(a1-3)[Man(a1-6)]Man(b1-4)GlcNAc(b1-4)GlcNAc
Method in brief: as §1

[11] = target: Gal(b1-4)GlcNAc(b1-2)[Gal(b1-4)GlcNAc(b1-4)]Man(a1-3)[Gal(b1-4)GlcNAc(b1-2)Man(a1-6)]Man(b1-4)GlcNAc(b1-4)GlcNAc
Method in brief: as §1

Gal4S6S(b1-4)GlcNAc = target: Gal4S6S(b1-4)GlcNAc
Method in brief: as §1

[12] = target: GlcNAc(a1-4)Gal(b1-4)GlcNAc
Method in brief: as §1

[13] = target: GlcNAc(b1-2)Man(a1-3)[GlcNAc(b1-2)Man(a1-6)]Man(b1-4)GlcNAc(b1-4)[Fuc(a1-6)]GlcNAc
Method in brief: as §1

GlcNAc(b1-3)Gal = target: GlcNAc(b1-3)Gal
Method in brief: as §1

[14] = target: GlcNAc(b1-3)[GlcNAc(b1-6)]Gal(b1-4)GlcNAc
Method in brief: as §1

[15] = target: Man(a1-2)Man(a1-2)Man(a1-6)[Man(a1-3)]Man
Method in brief: as §1

[16] = target: Man(a1-2)Man(a1-3)[Man(a1-2)Man(a1-6)]Man
Method in brief: as §1

[17] = target: Man(a1-2)Man(a1-3)[Man(a1-2)Man(a1-6)]Man(a1-6)[Man(a1-2)Man(a1-2)Man(a1-3)]Man
Method in brief: as §1

[18] = target: Man(a1-2)Man(a1-3)[Man(a1-6)]Man(a1-6)[Man(a1-2)Man(a1-3)]Man(b1-4)GlcNAc(b1-4)GlcNAc
Method in brief: as §1

[19] = target: Man(a1-2)Man(a1-6)[Man(a1-3)]Man(a1-6)[Man(a1-2)Man(a1-2)Man(a1-3)]Man
Method in brief: as §1

[20] = target: Man(a1-2)Man(a1-6)[Man(a1-3)]Man(a1-6)[Man(a1-2)Man(a1-2)Man(a1-3)]Man(b1-4)GlcNAc(b1-4)GlcNAc
Method in brief: as §1

Man(a1-3)[Man(a1-6)]Man = target: Man(a1-3)[Man(a1-6)]Man
Method in brief: as §1

Man(b1-4)GlcNAc = target: Man(b1-4)GlcNAc
Method in brief: as §1

[21] = target: Neu5Ac(a2-3)Gal(b1-4)GlcNAc(b1-3)Gal(b1-4)GlcNAc(b1-3)Gal(b1-4)GlcNAc
Method in brief: as §1

[22] = target: Neu5Ac(a2-6)Gal(b1-4)GlcNAc(b1-3)Gal(b1-4)GlcNAc
Method in brief: as §1

[23] = target: Neu5Ac(a2-6)Gal(b1-4)GlcNAc6S
Method in brief: as §1

[24] = target: Neu5Ac(a2-8)Neu5Ac(a2-3)[GalNAc(b1-4)]Gal(b1-4)Glc
Method in brief: as §1

[25] = target: Neu5Ac(a2-8)Neu5Ac(a2-8)Neu5Ac
Method in brief: as §1

[26] = target: Neu5Gc(a2-3)Gal(b1-3)[Fuc(a1-4)]GlcNAc
Method in brief: as §1

[27] = target: Neu5Ac(a2-3)Gal(b1-3)GlcNAc(b1-3)GalNAc
Method in brief: as §1

[28] = target: Neu5Ac(a2-3)Gal(b1-4)[Fuc(a1-3)]GlcNAc
Method in brief: as §1

[29] = target: Neu5Ac(a2-3)Gal6S(b1-4)GlcNAc
Method in brief: as §1

[30] = target: Neu5Ac(a2-6)Gal(b1-4)GlcNAc(b1-2)Man(a1-6)[Gal(b1-4)GlcNAc(b1-2)Man(a1-3)]Man(b1-4)GlcNAc(b1-4)GlcNAc
Method in brief: as §1

[31] = target: Neu5Ac(a2-6)Gal(b1-4)GlcNAc(b1-3)Gal(b1-4)[Fuc(a1-3)]GlcNAc(b1-3)Gal(b1-4)[Fuc(a1-3)]GlcNAc
Method in brief: as §1

Neu5Gc(a2-6)GalNAc = target: Neu5Gc(a2-6)GalNAc
Method in brief: as §1

| Binder | glycan array binding signal (z-score) [1] | glycan array binding signal (z-score) [2] | glycan array binding signal (z-score) (Fuc(a1-2)Gal(b1-4)Glc6S) | glycan array binding signal (z-score) [3] | glycan array binding signal (z-score) [4] | glycan array binding signal (z-score) [5] | glycan array binding signal (z-score) [6] | glycan array binding signal (z-score) [7] | glycan array binding signal (z-score) [8] | glycan array binding signal (z-score) (Fuc(a1-4)GlcNAc) | glycan array binding signal (z-score) [9] | glycan array binding signal (z-score) (Gal(a1-3)GalNAc) | glycan array binding signal (z-score) (Gal(b1-3)GlcNAc) | glycan array binding signal (z-score) [10] | glycan array binding signal (z-score) [11] | glycan array binding signal (z-score) (Gal4S6S(b1-4)GlcNAc) | glycan array binding signal (z-score) [12] | glycan array binding signal (z-score) [13] | glycan array binding signal (z-score) (GlcNAc(b1-3)Gal) | glycan array binding signal (z-score) [14] | glycan array binding signal (z-score) [15] | glycan array binding signal (z-score) [16] | glycan array binding signal (z-score) [17] | glycan array binding signal (z-score) [18] | glycan array binding signal (z-score) [19] | glycan array binding signal (z-score) [20] | glycan array binding signal (z-score) (Man(a1-3)[Man(a1-6)]Man) | glycan array binding signal (z-score) (Man(b1-4)GlcNAc) | glycan array binding signal (z-score) [21] | glycan array binding signal (z-score) [22] | glycan array binding signal (z-score) [23] | glycan array binding signal (z-score) [24] | glycan array binding signal (z-score) [25] | glycan array binding signal (z-score) [26] | glycan array binding signal (z-score) [27] | glycan array binding signal (z-score) [28] | glycan array binding signal (z-score) [29] | glycan array binding signal (z-score) [30] | glycan array binding signal (z-score) [31] | glycan array binding signal (z-score) (Neu5Gc(a2-6)GalNAc) |
| --- | --- | --- | --- | --- | --- | --- | --- | --- | --- | --- | --- | --- | --- | --- | --- | --- | --- | --- | --- | --- | --- | --- | --- | --- | --- | --- | --- | --- | --- | --- | --- | --- | --- | --- | --- | --- | --- | --- | --- | --- |
| DGL (Dioclea grandiflora), P08902 (protein) ADTIVAVELDSYPNTDIGDPNYPHIGIDIKSIRSKSTARWNMQTGKVGTVHISYNSVAKRLSAVVSYSGSSSTTVSYDVDLNNVLPEWVRVGLSATTGLYKETNTILSWSFTSKLKTNSIADENSLHFSFHKFSQNPKDLILQGDAFTDSDGNLELTKVSSSGDPQGNSVGRALFYAPVHIWESSAVVASFDATFTFLIKSPDREPADGITFFIANTDTSIPSGSGGRLLGLFPDAN | -0.177 | -0.169 | -0.172 | -0.176 | -0.144 | -0.168 | -0.177 | -0.182 | -0.072 | -0.175 | -0.175 | -0.173 | -0.172 | -0.151 | -0.161 | -0.183 | -0.176 | 0.316 | -0.178 | -0.183 | 5.91 | 9.67 | 3.48 | 6.68 | 7.91 | 6.41 | 3.63 | -0.186 | -0.183 | -0.178 | -0.179 | -0.178 | -0.175 | -0.179 |  |  |  |  |  |  |
| Gal 3 (Homo sapiens), P17931 (protein) MADNFSLHDALSGSGNPNPQGWPGAWGNQPAGAGGYPGASYPGAYPGQAPPGAYPGQAPPGAYHGAPGAYPGAPAPGVYPGPPSGPGAYPSSGQPSAPGAYPATGPYGAPAGPLIVPYNLPLPGGVVPRMLITILGTVKPNANILDFQRGNDVAFHFNPRFNENNRRVIVCNTKLDNNWGREERQSVFPFESGKPFKIQVLVEPDHFKVAVNDAHLLQYNHRVKKLNEISKLGISGDIDLTSASYTMI |  |  |  |  |  |  |  |  |  |  |  |  |  |  |  |  |  |  |  |  |  |  |  |  |  |  |  |  | 3.82 |  |  |  |  |  | -0.375 | -0.39 | -0.387 | -0.391 | -0.386 | -0.392 |
